PubChem BioAssay AID485317 (Broad Institute, 2010)
Among all 290,000 compounds or so, about 11,000 (3.8%) were called active. Many of the other results were omitted from the sample, so actives are more common in it than they were. A number with no mark means an inactive call.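 How the source made its calls: active means mean replicate inhibition above about 79%, with every replicate also reaching it (limit read from the data); inconclusive means only one of the two criteria met; inactive means mean below limit and not every replicate reaching it.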

target: FAD-linked sulfhydryl oxidase ALR (Homo sapiens) (UniProt P55789); assay: ALR-catalysed DTT oxidation blockers – biochemical, H2O2 detection, HRP-luminol luminescence, single point, primary screen (AID 485317); settings: purified ALR, active compounds read high, concentration not given here
Sequence (P55789 whole entry, looked up): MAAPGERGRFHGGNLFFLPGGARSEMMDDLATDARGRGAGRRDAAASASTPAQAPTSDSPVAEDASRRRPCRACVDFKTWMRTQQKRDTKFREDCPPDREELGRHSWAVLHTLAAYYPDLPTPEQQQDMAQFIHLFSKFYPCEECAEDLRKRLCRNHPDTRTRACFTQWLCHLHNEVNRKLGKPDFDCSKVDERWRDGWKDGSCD

SMILES	inhibition
CCN1C(=O)c2cccc3c(S(=O)(=O)Nc4ccccc4O)ccc1c23	-28.9%
CN(C)N=Nc1ccc2nc[nH]c2c1	92.1% (active)
COc1ccccc1C(=O)Nc1ccccc1C(=O)Nc1ccccc1	4.88%
Cn1nnnc1SCC(=O)Nc1cccc(S(=O)(=O)N2CCCCC2)c1	-1.39%
O=C(COc1ccc(Cl)cc1)Nc1ccc2c(c1)OCO2	-11.8%
Cc1cccc(NS(=O)(=O)c2ccc(C)c(C(=O)NCc3cccnc3)c2)c1	-5.85%
O=C(Nc1ccn(Cc2ccccc2F)n1)c1ccc(COc2ccc(Cl)cc2Cl)o1	-9.12%
COC(=O)C(CC(=O)Nc1cc(C)ccc1C)Nc1ccccc1OC (stereo unspecified)	98.4% (active)
CCCCCNC(=O)C1c2ccccc2Oc2ccccc21	-7.1%
COc1c(F)c(F)c(C(=O)O)c(Nc2ccccc2C)c1F	18.5%
CCC(=O)NC(=S)Nc1ccc(NC(=O)c2ccco2)c(Cl)c1	-18.1%
CCCCN(CC)CCCNC(=O)c1ccc(CSc2nc3ccncc3[nH]2)cc1	98.4% (active)
COc1ccc(-c2c(-c3cc(OC)cc(OC)c3)n(C)c3ccc(-c4ccn[nH]4)cc23)cc1	-7.81%
Cc1ccc(Nc2nnc(SC(C)C(=O)NC3CC3)s2)cc1 (stereo unspecified)	7.72%
COc1ccc(C(=O)NC2CC(C)(C)Cc3c2cnn3-c2ccccc2)c(OC)c1 (stereo unspecified)	0.864%
O=c1cc(CO)oc(C(Nc2cccc(C(F)(F)F)c2)c2ccccn2)c1O (stereo unspecified)	52.2%
COc1ccc(S(=O)(=O)/N=C2\C=C(NS(=O)(=O)c3ccccc3)C(=O)c3ccccc32)cc1	87.5% (active)
COc1ccc(-c2nc(CS(=O)CC(=O)NCc3cccnc3)c(C)o2)cc1OC (stereo unspecified)	99.2% (active)
COc1ccc(C)cc1NC(=O)CCCN1C(=O)NC(C)(C)C1=O	0.111%
Cc1ccc(C)c(-n2c(SCC(=O)O)nc3sc4c(c3c2=O)CCCC4)c1	4.79%
Cc1ccc(OCC(=O)N2CCN(S(=O)(=O)c3ccc(Cl)s3)CC2)cc1C	-2.26%
CCOC(=O)[C@H]1[C@H]2COc3ccccc3[C@@H]2N2C(=O)CN(Cc3ccccc3)C(=O)[C@@]12C	-1.27%
COc1ccc(NC(=O)CSc2nnc(Cc3ccccc3)c(=O)n2N)cc1	98.6% (active)
Cc1c(NC(=O)C(C)OC(=O)c2c3c(nc4ccccc24)CCC(C)C3)c(=O)n(-c2ccccc2)n1C (stereo unspecified)	18%
COc1ccc(CNC(=O)COC(=O)CCS(=O)(=O)c2ccc(C)cc2)cc1OC	2.97%
COc1ccccc1-c1sc2ccccc2c1-c1ccc(Br)nc1	-3.77%

SMILES	inhibition
COc1ccc(C(=O)COC(=O)c2c(C)noc2C)cc1Cl	1.08%
CN(CC(=O)Nc1ccc(Cl)cc1)CC(=O)Nc1cccc2ccccc12	2.05%
O=C(NCC(=O)N1CCCC(C(F)(F)F)C1)c1ccccc1F (stereo unspecified)	-7.32%
COCCn1c(SCC(=O)Nc2ccccc2F)nc2c(c1=O)SCC2	23.5%
Cc1cc(N2CCOCC2)nc(-c2ccc(Br)cc2)n1	-3.64%
O=C(O)CC1=C(Nc2ccccc2)C(=O)N(c2ccccc2)C1c1ccc(Cl)cc1 (stereo unspecified)	96.7% (active)
Cc1ccc(CNC(=O)c2cccc3c2C(=O)c2ccc(N4CCC(C)CC4)cc2S3(=O)=O)cc1	3.52%
COc1ccc(-c2cc(C(F)(F)F)nc(SCCC(=O)NCc3ccco3)n2)cc1	96.7% (active)
CCCN1CCN(CCCNC(=O)CN2C(=O)COc3ccccc32)CC1	-3.58%
COCCn1c(SCC(=O)Nc2ccc3c(c2)CCC3)nc2ccccc2c1=O	-0.883%
COc1ccccc1NS(=O)(=O)c1ccc(C)c(C(=O)NNC(=O)c2csc(N3CCOCC3)n2)c1	-6.78%
Cc1cc(NC(=O)OC(C)C)ccc1-c1ccc(NC(=O)OC(C)C)cc1C	91.5% (active)
O=S(=O)(c1ccc(SCc2ccccc2)nc1)N1CCCCCC1	-0.984%
COc1cc(C2C(C(=O)c3cccs3)=C(O)C(=O)N2CCN2CCOCC2)ccc1OCCC(C)C (stereo unspecified)	-0.637%
CCc1nc(SCC(=O)Nc2ccccc2OC)n[nH]1	-18%
CC(OC(=O)CCC(=O)c1ccccc1)C(=O)Nc1ccc(F)cc1 (stereo unspecified)	-4.58%
O=C(NNS(=O)(=O)c1c(F)cc(F)c(Cl)c1F)C12CC3CC(CC(C3)C1)C2	-7.91%
CC(C)n1c(-c2cccs2)nc2ccccc21	-15.2%
Cc1noc(C)c1NC(=O)Nc1ccc2c(c1)C(=O)N([C@H](C)CO)C[C@H](C)[C@@H](CN(C)S(=O)(=O)c1cn(C)cn1)O2	-2.52%
O=C(CCNC(=O)c1ccc(Br)cc1)NCC(c1ccco1)N1CCCCC1 (stereo unspecified)	1.52%
CC(C)c1ccc(NC(=O)C2CCCN(S(=O)(=O)c3cccnc3)C2)cc1 (stereo unspecified)	1.01%
CC(Sc1ccccc1F)C(=O)Nc1cccc(S(=O)(=O)N2CCOCC2)c1 (stereo unspecified)	-3.71%
CC(C)(C)c1ccc(C(=O)NCc2ccco2)cc1	1.34%
O=C(CSc1ncn[nH]1)Nc1ccc(Br)cc1Br	-5.94%
CCC(CC)NC(=O)/C=C/c1cccc([N+](=O)[O-])c1	-3%
